Bioassay records deposited in PubChem BioAssay by Broad Institute.
HSF1 inh: HSF1 inhibitors in luciferase reporter cells, primary screen, cell-based, NIH3T3, luminescence; NIH3T3-HGL HSE-luciferase, MG132-induced, luminescence 8 h; active compounds read low; activity change, negative = inhibition, % at 7.5 µM (by protocol); 300,000 compounds, 0.77% hits;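 active = more than half of replicate wells show activity change below -50%, luminescence cut by over half; inconclusive = some wells, but at most half, below -50%; inactive = no replicate well below -50%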;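 also: luciferase reports HSF-1 transcriptional activity via heat shock element; 0% = median of DMSO wells and -100% = zero luminescence signal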
esBAF inh: Bmi1 luciferase reporter increase in mESCs, primary screen, esBAF inhibitor project, mouse ES cells, Bmi1 luciferase knock-in, single point | 350,000 compounds, 2% hits | 24 h; 100% = twice the neutral-well signal | reporter increase, % at 12.5 µM | AID 602393, 2012; in the data active = activation above about 40%; inconclusive = no clear call, values can overlap the other calls;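 also: 0% = median of the plate's neutral control wells and 100% = double that signal; a rise in the Bmi1 reporter signal indicates esBAF inhibition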
Wnt act: Wnt/beta-catenin pathway activators, primary screen, cell-based, plate reader, single point. Wnt/beta-catenin reporter cell assay, activator. activation, % at 9.35 µM. 300,000 compounds, 1.2% hits; in the data active = activation above about 30%, passing the limit was not always enough; inconclusive = no clear call, values can overlap the other calls;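 also: 0% = neutral control wells and 100% = positive control wells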
MITF TRPM1 HTS: activators of MITF-driven TRPM1 promoter reporter, primary screen, cell-based, SK-MEL-5, luciferase, single point; 300,000 compounds, 0.75% hits; activation, % at 12.5 µM; AID 588334, 2011; SK-MEL-5 TRPM1-promoter luciferase, 24 h; % of positive control, neutral wells = 0;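 active = mean activation of at least 80% with every replicate also reaching 80%; inconclusive = mean reaches 80% but some replicate falls short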;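 also: 0% = neutral control wells and 100% = parthenolide positive control wells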
HSF-1 act: HSF-1 activators, primary screen, NIH3T3-HGL cells, MG132 stress, luminescence, single point; AID 504408, 2011; 300,000 compounds, 1.7% hits; activation, % at 9 µM; NIH3T3-HGL HSF-1 luciferase reporter, 8 h; 100% = twice DMSO control signal;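 active = mean replicate activation of at least 50% with a set share of replicates each reaching 50%; inconclusive = only one of those two conditions met; inactive = mean below 50% and too few replicates reaching it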;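 also: 0% = median of the neutral control wells and 100% = twice that signal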
The depositor's hits bear a star; ? = inconclusive; . = no result shown. An excerpt weighted towards active compounds, which were near 3.8% of everything screened.

SMILES	HSF1 inh	esBAF inh	Wnt act	MITF TRPM1 HTS	HSF-1 act
CCNS(=O)(=O)c1ccc(CCC(=O)NCc2ccc3c(c2)OCO3)cc1	7	5	4	-12	54*
CCOC(=O)C(Cc1c[nH]c2ccccc12)NC(=O)c1ccccc1Br (stereo not drawn)	-11	74*	13	.	4
C[C@@H]1CCCCO[C@H](CN(C)C(=O)C2CCCCC2)[C@@H](C)CN([C@@H](C)CO)C(=O)c2cc(NC(=O)Cc3ccccc3)ccc2O1	.	13	.	.	.
Cc1ccccc1CC(=O)NC1CCCc2ccccc21 (stereo not drawn)	37	7	2	.	65*
CCc1ccc(C(=O)CN2C(=O)NC3(CCCCCC3)C2=O)cc1	.	64*	13	75	.
CN(C)c1ccc(NC(=O)c2ccc(N3CCOCC3)nc2)cc1	11	51*	9	32	6
CCc1cc(C(=O)c2ccc(OC)cc2)c(N)s1	30	-2	39*	.	59*
C[C@@H]1CCCCO[C@H](CN(C)C(=O)c2ccccc2)[C@H](C)CN([C@@H](C)CO)C(=O)c2cc(NS(=O)(=O)c3ccc(F)cc3)ccc2O1	.	10	.	.	.
Cn1nc(-c2ccc(S(N)(=O)=O)s2)cc1C(F)(F)F	-2	-12	0	6	-5
O=C(Nc1nc(-c2cccs2)cs1)c1ccc(Cl)cc1	5	.	.	7	45
Oc1ccc(/C=N/Nc2ccc(C(F)(F)F)cn2)cc1	45	.	18	63	86*
CCN=c1scc(-c2ccc(F)cc2)n1/N=C/c1ccccn1	10	.	17	91*	34
CN1C(=O)c2cc(NC(=O)C3CCCC3)ccc2OC[C@@H]2O[C@@H](CC(=O)NCC3CC3)CC[C@H]21	.	-4	.	.	.
CO[C@@H]1CN(C)C(=O)c2cc(NC(=O)C3CC3)ccc2OC[C@@H](C)N(C(=O)c2ccccn2)C[C@@H]1C	.	1	.	.	.
C[C@@H]1CN([C@H](C)CO)C(=O)c2cc(NS(=O)(=O)c3cn(C)cn3)ccc2O[C@H]1CN(C)CC1CC1	.	-2	.	.	.
O=C1c2ccccc2S(=O)(=O)N1CC1CC(c2ccccc2)=NO1 (stereo not drawn)	.	?	.	72	.
O=C(COc1ncnc2cc(Cl)ccc12)c1ccccc1	7	71*	-1	31	33
O=C(COc1ccc(Br)cc1Cl)c1ccc[nH]1	24	74*	19	102*	27
CCC(=O)N(C)C[C@@H]1Oc2ncc(C#Cc3ccncc3)cc2C(=O)N([C@H](C)CO)C[C@@H]1C	.	0	.	.	.
COc1ccc(Nc2oc(-c3ccccc3)nc2C#N)cc1	4	47*	24	61	-8
CC(C)CC(/C(O)=C(\C#N)c1nc2ccccc2[nH]1)N1C(=O)c2ccccc2C1=O (stereo not drawn)	34	-5	-1	-17	75*
Cn1c(-c2ccc(F)cc2)cnc1SCC(=O)N1CCCc2ccccc21	6	-2	5	18	20
C[C@@H]1CN([C@H](C)CO)S(=O)(=O)c2ccc(C3=CCCC3)cc2O[C@H]1CN(C)C(=O)C1CCOCC1	.	-1	.	.	.
O=C(Cc1nc2ccccc2[nH]1)c1ccc([N+](=O)[O-])cc1	28	.	58*	59	?
O=C1OC(c2ccc(Br)cc2)=N/C1=C\N1CCCCC1	32	53*	9	124*	45
SMILES	HSF1 inh	esBAF inh	Wnt act	MITF TRPM1 HTS	HSF-1 act
CC(NS(=O)(=O)c1cccc(Cl)c1)C(=O)Nc1ccc(-c2nc3ccccc3s2)cc1 (stereo not drawn)	9	22	-1	?	29
C[C@@H]1CN([C@@H](C)CO)C(=O)c2cc(NC(=O)c3ccncc3)ccc2O[C@@H]1CN(C)Cc1ccc(Cl)c(Cl)c1	.	0	.	.	.
CCCS(=O)(=O)N1CCCC(C(=O)N2CCC(Cc3ccccc3)CC2)C1 (stereo not drawn)	-81*	-1	.	-12	-86
CCCN1CCC(=O)N([C@H](CSc2ccc(C)cc2)CC(C)C)CC1	-42	46*	30	98*	-56
CSc1ccccc1NC(=O)C1=CC(c2ccc(C)cc2)=NS(=O)(=O)N1C	-56*	7	4	1	-65
CC1(C)CC(=O)c2sc(NC(=O)c3cccs3)nc2C1	17	.	.	9	34
O=C(N[C@@H](Cc1ccccc1)C(=O)NC1CCCCC1)c1ccco1	2	0	-5	.	7
CCCCn1c(NC(=O)c2ccccc2)nc2ccccc21	-19	4	2	-7	-10
